According to the supplement of paper PMC7156485:
Values joined by “and” are separate entries in the source; they are usually repeats but may differ in a detail not shown here. Identical values can stand only once.

What was measured:
Details in all cases: concentration: 10 µM; 24 h
HCC1569 [1] = assay: cell number relative to DMSO (% of DMSO); higher = more cells (less growth inhibition / toxicity)
Outline: (§1)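 After 24 h at 37 °C with compounds at 10 µM, in triplicate, HCC1569 and TDF cells were fixed with 3.7% formaldehyde. Immunostaining used a rabbit anti-H1.0 antibody and an AlexaFluor 647 secondary, with DAPI, and six fields per well were imaged at ×10. H1.0 nuclear intensity or cell number is presented as percent of the plate control, from the median of replicates, with HCC1569 values smoothed for positional effects.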

TDF [2] = assay: as above
Outline: as §1

TDF [3] = assay: H1.0 immunofluorescence intensity relative to DMSO (% of DMSO); higher = stronger H1.0 induction, active = 120 or more
Outline: as §1

HCC1569 [4] = assay: H1.0 immunofluorescence intensity relative to DMSO (% of DMSO); higher = stronger H1.0 induction, active = 140 or more
Outline: as §1
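Throughout, for H1.0 immunofluorescence intensity relative to DMSO: TDF is a line of transformed human dermal fibroblasts of mesenchymal origin.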
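Throughout, for cell number relative to DMSO: TDF denotes transformed human dermal fibroblasts of mesenchymal origin.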

| SMILES | cell number (HCC1569 [1]) | cell number (TDF [2]) | H1.0 immunofluorescence intensity (TDF [3]) | H1.0 immunofluorescence intensity (HCC1569 [4]) |
| --- | --- | --- | --- | --- |
| Nc1nc2ccccc2c2ccccc12 [6-phenanthridinamine] | 88.1 | 64.8 | 97.8 (inactive) | 117 (inactive) |
| CCN1CCN(C(=O)NC(C(=O)NC2C(=O)N3C2SC(C)(C)C3C(=O)O)c2ccccc2)C(=O)C1=O (stereo unspecified) [Piperacillin] | 101 | 100 | 95.4 (inactive) | 119 (inactive) |
| CCCCCCCCCCCCCCCCCCOCC(COP(=O)([O-])OCC[N+](C)(C)C)OC (stereo unspecified) [1-Octadecyl-2-methylglycero-3 PC] | 105 | 100 | 96.6 (inactive) | 101 (inactive) |
| O=C(Nc1nc2ccccc2n1CCN1CCOCC1)c1cccc([N+](=O)[O-])c1 [IRAK-1/4 Inhibitor] | 98.2 | 104 | 91.2 (inactive) | 117 (inactive) |
| COc1cc(C=CC(=O)c2ccc(O)cc2O)ccc1O [Homobutein] | 95.5 | 101 | 92 (inactive) | 100 (inactive) |
| CN(C)CCN1C(=O)c2ccccc2N(C)c2ccccc21 [Dibenzepine] | 102 | 112 | 97.7 (inactive) | 111 (inactive) |
| CN(C)CCn1cc(S(=O)(=O)c2cccc(F)c2)c2cccnc21 | 99.5 | 74.4 | 127 (active) | 111 (inactive) |
| CCN(CC)CCCCN1c2ccccc2Oc2ccc(Cl)cc21.Cl | 88.8 | 86.3 | 110 (inactive) | 159 (active) |
| Cn1cc(C=C2C(=O)Nc3cccnc32)c2ccccc21 | 89.7 and 101 | 104 and 96 | 96 (inactive) and 95.3 (inactive) | 161 (active) and 98.5 (inactive) |
